SENP8 block-1 – human SENP8 protease inhibitors, primary screen, biochemical, fluorescence, Nedd8 protein substrate, uHTS; recombinant SENP8; AID 602440, 2012; actives 0.64% (n = 360,000); inhibition, % at 20 µM; in the data active means inhibition mostly above about 40%, no sharp cut-off; inactive means mostly below about 27%
SENP8 block-2 – SENP8 protease inhibitors, primary screen, biochemical, luminescence | Sentrin-specific protease 8 (Homo sapiens), Q96LD8 | purified SENP8, Z-RLRGG-aminoluciferin cleavage | inhibition, % at 10 µM | actives 1.2% (n = 330,000); in the data active means inhibition above about 50%
SENP6 inh – SENP6 protease inhibitors, primary screen, biochemical, luminescence, uHTS; actives 1.8% (n = 330,000); Sentrin-specific protease 6 (Homo sapiens), Q9GZR1; inhibition, % at 10 µM; Recombinant SENP6 catalytic domain, aminoluciferin luminescence;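 active means inhibition above about 50% at the single tested dose, limit read from the data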;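 further: plate controls were DMSO wells with enzyme for no effect and DMSO wells lacking enzyme for full effect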
Target sequence (Q9GZR1 628-1112 limits assumed): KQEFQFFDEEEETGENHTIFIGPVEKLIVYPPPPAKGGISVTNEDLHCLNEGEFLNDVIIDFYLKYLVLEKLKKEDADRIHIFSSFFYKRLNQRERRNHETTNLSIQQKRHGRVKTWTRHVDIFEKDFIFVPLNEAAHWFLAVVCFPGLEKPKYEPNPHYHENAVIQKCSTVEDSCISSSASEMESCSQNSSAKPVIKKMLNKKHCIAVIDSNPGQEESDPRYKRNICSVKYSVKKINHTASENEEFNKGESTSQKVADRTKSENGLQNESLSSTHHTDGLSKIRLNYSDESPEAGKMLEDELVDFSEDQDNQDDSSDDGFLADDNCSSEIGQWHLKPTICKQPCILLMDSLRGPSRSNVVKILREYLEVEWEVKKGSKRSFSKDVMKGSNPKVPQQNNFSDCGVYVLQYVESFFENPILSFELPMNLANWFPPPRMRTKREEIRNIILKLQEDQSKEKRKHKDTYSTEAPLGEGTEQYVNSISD
LGR2 antag – inhibitors of bursicon-induced LGR2 CRE-luciferase signal, primary screen, cell-based, HEK293, CRE-luciferase reporter, bursicon stimulation. Drosophila bursicon receptor LGR2 (rickets). bursicon-stimulated, 4 h. inhibition, % at 9.99 µM. actives 0.35% (n = 380,000);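 active means drop in luminescence signal, shown as inhibition above about 50% in the replicate tests, limit read from the data, passing the limit was not always enough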;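 further: agonist challenge used bursicon conditioned medium at about half maximal strength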
HSP90 inh – HSP90 inhibitors, primary screen, cell lysate, luminescence; inhibition, % at 5.6 µM; actives 0.91% (n = 290,000); Heat shock protein HSP 90 (rabbit reticulocyte lysate; luciferase refolding); Rabbit reticulocyte lysate, luciferase refolding luminescence, 3 h;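 active means inhibition above the screen-wide mean plus 3 SD, computed separately per campaign, cut at about 16% in these data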;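 further: 0% = DMSO wells and 100% = 60 µM geldanamycin wells; inhibitors lower the luminescence because luciferase stays unfolded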
SENP7 block – SENP7 protease inhibitors, primary screen, biochemical, luminescence, uHTS. actives 1.5% (n = 330,000). inhibition, % at 5 µM. AID 434973, 2010. recombinant SENP7, Z-RLRGG-aminoluciferin luminescence, 40 min. Sentrin-specific protease 7 (Homo sapiens), Q9BQF6;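 active means inhibition above about 50% at the single test dose, limit read from the data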;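 further: plate controls were DMSO with enzyme for no effect and no enzyme buffer wells for full effect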
An asterisk follows results filed as active; . = no result shown; ! = a repeat was not active. Shown are actives, neighbours in structure and some others; about 2.3% of the full set was active somewhere.

SMILES	SENP8 block-1	SENP8 block-2	SENP6 inh	LGR2 antag	HSP90 inh	SENP7 block
CC1(C)C(=O)C2(C(=O)NCc3ccccc3)CCC1C2 (stereo not drawn)	9	-2	-11	.	17*	1
CCCC(=O)Nc1ccc2c(c1)C(=O)N(C)C[C@@H](OC)[C@@H](C)CN(S(=O)(=O)c1cn(C)cn1)[C@H](C)CO2	.	.	.	19	.	.
CC1=CC(=O)c2ccccc2C1=O	-251	16	1	-7	4	3
COc1cc(/C=C2/SC(=S)NC2=O)ccc1OS(=O)(=O)c1ccc(C)cc1	20	8	-3	.	-5	5
O=C1C(SCCO)=C(SCCO)C(=O)c2ccccc21	-73	89*	89*	19	.	56*
Cc1ccc(-c2nc(-c3ccccn3)no2)cc1Cl	-16	96*	95*	.	64*	99*
CC(=O)NC(c1cccs1)c1cc([N+](=O)[O-])c2cccnc2c1O (stereo not drawn)	45*	.	.	11	6	.
Cc1cc(-c2csc(NC(=O)c3ccc(=O)n(C)n3)n2)c(C)n1CC1CCCO1 (stereo not drawn)	43*	-8	1	.	-1	-1
Cc1cccc(/C=C/c2onc(C)c2[N+](=O)[O-])n1	.	2	1	71*	.	-3
COc1cccc(/C=N/NC(=O)c2cnn(-c3ccccc3)c2N)c1	-17	71*	83*	-53	-2	81*
Nc1ccc(N=Nc2ccccc2)c(N)n1	36*	15	22	-67	0	4
O=C(CSc1nnc(NC(=O)c2ccc3c(c2)OCO3)s1)NCc1ccco1	-84	0	3	60*	7	65*
C[C@H](CO)N1C[C@H](C)[C@H](CN(C)Cc2ccncc2)Oc2ccc(N(C)C)cc2CC1=O	.	.	.	-22	.	.
Cc1noc(C)c1NC(=O)Nc1ccc2c(c1)C(=O)N([C@H](C)CO)C[C@H](C)[C@H](CN(C)C(=O)CCCN(C)C)OCCCC[C@H](C)O2	.	.	.	21	.	.
CCCNC(=O)COC(=O)c1ccccc1C(=O)c1ccc(Cl)c([N+](=O)[O-])c1	7	-6	-8	106*	2	-8
O=C1C=CC(=C(c2ccc(O)cc2)c2ccc(O)cc2)C=C1	0	-1	-8	58*!	.	4
COc1cc(C=O)ccc1OCc1cccc(Br)c1	3	-3	34	-102	-4	23
CN(C)CC(=O)Nc1ccc2c(c1)[C@@H]1C[C@@H](CC(=O)NCc3ccc4c(c3)OCO4)O[C@@H](CO)[C@@H]1O2	.	.	.	1	.	.
COc1cccc(C(=O)Cn2c(NCCO)nc3ccccc32)c1	23	-2	-17	-5	2	-2
Cc1ccccc1S(=O)(=O)N1CC[C@@H]2[C@H](CO)N(C)c3ccc(C#Cc4ccc(F)cc4)cc3[C@@H]21	.	.	.	6	.	.
C[C@H](CO)N1C[C@H](C)[C@H](CN(C)C(=O)Nc2ccccc2)OCCCC[C@H](C)Oc2ccc(NC(=O)Nc3ccc(C(F)(F)F)cc3)cc2C1=O	.	.	.	10	.	.
CCC(CO)Nc1ncnc2c1cnn2-c1ccc(Cl)cc1 (stereo not drawn)	11	2	11	25	27*	3
O=C(Nc1ccc(F)cc1)N1C[C@H]2[C@@H](c3ccccc31)[C@H](CO)N2Cc1ccccc1	.	.	.	0	.	.
CCCCNC(=S)N(CCN(CC)CC)Cc1cc2cc3c(cc2[nH]c1=O)OCO3	-329	-5	-10	-8	1	11
NC(=O)c1ccsc1NC(=O)C1CCCN1S(=O)(=O)c1ccc(Cl)cc1 (stereo not drawn)	11	-1	-7	.	1	-3
O=C(Nc1ccc2c(c1)OCO2)c1ccc2c(c1)OCO2	9	67*	86*	17	7	85*
c1ccc(C2=Nc3ccccc3SC2c2nc3ccccc3[nH]2)cc1 (stereo not drawn)	.	27	52*	.	3	54*
O=C1/C(=C/c2ccco2)SC(=S)N1CC1CCCO1 (stereo not drawn)	42*	3	-26	.	8	10
CC(=O)Nc1sc2c(c1-c1nc3ccccc3s1)CN(C(C)C)CC2	-457	-11	-13	102*	.	-6
CCCCCCCCCCCC1=C(O)C(=O)C=C(O)C1=O	46*	.	.	.	.	.
